B2AR arrestin ag – beta-arrestin recruitment by human beta2-adrenergic receptor ligands | P07550 | HTLA Tango cells, beta-arrestin recruitment, luciferase luminescence, 18 h | Potency, µM (top dose mostly 46.1 µM), most hits filed as activators | 44,000 tested, under 10 active;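 also: potency is read from the fitted curve at half-maximal effect; 0% = DMSO and full agonism = EC100 isoproterenol or metaproterenol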
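Luminescence read-out: arrestin recruitment to recombinant beta2-AR releases tTA, inducing luciferase. Cells exposed 18 hr at 37 degrees C to up to 46 microM compound; %Activity from corrected signal, concentration-response curves classified by r2, magnitude and efficacy.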
GALC G270D act – galactocerebrosidase G270D activity enhancement, cell-based; P54803; 145M-Twi-hGALC-G270D cells (Twitcher mouse brain line with human GALC G270D), HMU-beta-Gal fluorescence, 48 h; Potency, µM (titrated, usually from 57.5 µM), hits mostly activators; 0.1% of 45,000 active; AID 1159614; also: potency is read from the fitted curve at half-maximal effect; 0% is about no effect; nearly all actives have a fitted effect of over 65% in size
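Live 145M-Twi cells (Twitcher mouse brain-derived, GALC-null) stably expressing human GALC-G270D, with a wild-type GALC line, were compound-treated. Residual GALC activity was then read as fluorescence from 0.1 mM final HMU-β-gal at pH 5.2; higher signal means activation.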
DRV1 agonist – GPR32 (DRV1) agonism, beta-arrestin recruitment; CHO-K1 GPR32 beta-arrestin PathHunter luminescence, 90 min; zero percent set by DMSO-only wells; activation, % at 76.9 µM; 2.5% of 48,000 active; AID 1346428;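 active = activation of at least 60% and not above a set upper limit, about 1 call in 100 departs from these limits; inconclusive = activation of 40% to 60%, or above that upper limit; inactive = activation under 40%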; also: 0% is about no effect
Target sequence (O75388 whole entry, looked up): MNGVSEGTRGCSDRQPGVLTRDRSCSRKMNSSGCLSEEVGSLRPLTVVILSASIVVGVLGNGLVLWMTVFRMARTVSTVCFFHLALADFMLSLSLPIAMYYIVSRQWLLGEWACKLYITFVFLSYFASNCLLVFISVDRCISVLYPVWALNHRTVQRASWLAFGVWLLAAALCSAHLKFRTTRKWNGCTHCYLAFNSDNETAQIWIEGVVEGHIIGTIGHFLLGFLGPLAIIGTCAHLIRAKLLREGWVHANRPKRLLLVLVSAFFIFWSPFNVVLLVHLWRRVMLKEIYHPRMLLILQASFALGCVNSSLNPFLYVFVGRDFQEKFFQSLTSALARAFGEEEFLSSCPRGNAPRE
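PathHunter enzyme-fragment complementation, CHO-K1 GPR32 stable line; 2,500 cells/well, overnight attach; cpd 90 min 37 °C 5% CO2; detection reagent 1 h RT; chemiluminescence. DMSO = EC0.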
NTMT1 inh – blocks human N-terminal methyltransferase 1 activity; 2.5% of 59,000 active; Q9BV86; NTMT1 MTase-Glo SAH luminescence, purified enzyme; Potency, µM (series often up to 114 µM), for the others: at the highest dose activity change, negative = inhibition, usual class: inhibitors;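 also: potency is read from the fitted curve at half-maximal effect; plate controls were DMSO vehicle for no effect and no enzyme for full effect; nearly all actives have a fitted effect of over 65% in size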
Target sequence (Q9BV86 whole entry, looked up): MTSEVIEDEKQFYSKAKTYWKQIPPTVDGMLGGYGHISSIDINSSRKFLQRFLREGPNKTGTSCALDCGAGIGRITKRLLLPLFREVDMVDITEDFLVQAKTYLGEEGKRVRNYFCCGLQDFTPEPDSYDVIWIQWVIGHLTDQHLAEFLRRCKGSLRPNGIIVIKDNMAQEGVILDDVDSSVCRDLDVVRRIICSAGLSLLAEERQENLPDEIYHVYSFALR
GALK inh – inhibitors of human galactokinase (GALK). P51570. recombinant GALK, Kinase-Glo ATP luminescence, 1 h. Potency, µM (highest dose often 57.5 µM), without a hit: at the top dose activity, negative = inhibition, hits mostly inhibitors. 44,000 tested, under 10 active;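 also: plate controls were full GALK reaction for no effect and reaction lacking GALK for full effect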
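5 nM GALK with 35 µM ATP and 100 µM galactose in HEPES pH 8.0, MgCl2, NaCl, DTT, BSA; 1 h RT reaction, remaining ATP detected by Kinase-Glo Plus luminescence after 10 min; qHTS concentration series.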
Numbers without * were called inactive; i = inactive; ? = inconclusive; . = no result shown; ! = not confirmed by another sample; [ ] = another dose, or the depositor's remark. Compounds with a hit are over-represented: about 3.6% of the library has one in this group of screens. Unless noted, calls follow the shape of the dose curve; as a rule, active = well fitted curve in the direction sought with a large enough effect; inconclusive = small, poorly fitted or top-dose-only effect, or another doubt; inactive = no such curve, though single readings can be large; an effect the other way counts as inactive or inconclusive.

SMILES	B2AR arrestin ag	GALC G270D act	DRV1 agonist	NTMT1 inh	GALK inh
CN(CC1COCCO1)S(=O)(=O)Nc1ccc2ccc3ncc(-c4cnn(C)c4)cc3c(=O)c2c1 (stereo not given)	.	.	.	-6%[57.5 µM]	.
Fc1ccccc1Cc1cn2cc(-c3ccc(Cl)cc3)nc2s1	i	i	68*	4%	6%
CC(C)=CCC/C(C)=C/CC/C(C)=C/CSc1ccccc1C(=O)O	.	.	.	50µM*	.
COc1cc2nc(N3CCN(C(=O)C4COc5ccccc5O4)CC3)nc(N)c2cc1OC (stereo not given)	.	i	108*!	?	.
Cc1ccc(OCCn2c(CCNC(=O)c3ccc4ccccc4c3)nc3ccccc32)cc1	.	.	.	1%[57.5 µM]	.
CCCCN(CC)C(=O)C1CCC(CNS(=O)(=O)c2cccc3nsnc23)CC1 (stereo not given)	i	i	68*	-12%	0%
COc1ccc(-c2cc(C(C)=O)c(C)n2CCC(=O)Nc2ccc(C)c(Cl)c2)cc1	i	i	-26	?	0%
CC[C@@H](C)[C@H](NC(=O)C(C)(C)NC(=O)[C@H](CCC(N)=O)NC(=O)C(C)(CC)NC(=O)[C@H](Cc1c[nH]c2ccccc12)NC(C)=O)C(=O)N[C@H](C(=O)NC(C)(C)C(=O)N[C@@H](CC(C)C)C(=O)NC(C)(C)C(=O)N1CCC[C@H]1C(=O)N[C@@H](CCC(N)=O)C(=O)NC(C)(C)C(=O)N1CC(O)C[C@H]1C(=O)NC(C)(CC)C(=O)C1CC[C@@H](C(=O)N[C@@H](Cc2ccccc2)C(=O)NCC(=O)O)N1)C(C)O (stereo not given in full)	.	.	.	-42%[6.45 µM]	.
CCOc1ccc(-n2c(SCC(=O)N3CCCC3)nc3c([nH]c4ccccc43)c2=O)cc1	i	i	77*	26%	-1%
Cc1cc2c(cc1S(=O)(=O)NCc1ccccc1Cl)OCC(=O)N2	i	i	3	-6%	2%
COc1cc(Nc2nc3c(s2)CCCC3c2ccc(F)cc2)ccc1-n1cnc(C)c1 (stereo not given)	.	.	.	6%[57.5 µM]	.
CCCCc1ccc(NC(=O)COc2cccc3c(=O)n(C)ccc23)cc1	i	i	60*	1%	-11%
O=C(Nc1ccc(Cl)c(Cl)c1)Nc1nc(-c2ccncc2)cs1	.	.	.	-21%[57.5 µM]	.
Cc1cc(C)c2c(=O)cc(CSc3nnc(-c4ccccc4)n3C)[nH]c2c1	i	i	61*	2%	1%
COc1ccc2c(CNCc3cccs3)c(C(=O)O)n(Cc3ccccc3)c2c1	i	i	44	-2%	0%
CCOC(=O)C1=C(C)NC(C)=C(C(=O)OC)C1c1cccc([N+](=O)[O-])c1 (stereo not given)	.	i	-28	-3%[57.5 µM]	.
Cc1ccc(OCCn2c(CCNC(=O)c3cccc(Cl)c3)nc3ccccc32)cc1	.	.	.	6%	.
CC(C)c1ccccc1-c1nc(NCc2ccc(-c3cccnc3)cc2)c2ccsc2n1	.	.	.	1%	.
CC(C)(C)c1ccc(NC(=O)N2CCN(c3ncccc3Cl)CC2)cc1	.	.	.	6%[57.5 µM]	.
COc1ccc2nc(NC(=O)Nc3ccccc3)sc2c1	.	i	101*	?	.
Cc1ccc(NC(=O)CSc2nc(-c3cccs3)nc3cc(=O)[nH]n23)cc1	i	.	99*	.	-6%
CCCN(CCC)c1nc(-c2ccccc2F)nc2ccccc12	i	i	48	-2%	1%
CCCOC(=O)c1c(C)oc2c1cc(NS(=O)(=O)c1ccc(OCC)cc1)c1ccccc12	i	i	0	-14%	-1%
N#Cc1cccnc1N1CCN(C(=O)c2cccc(Cc3n[nH]c(=O)c4ccccc34)c2)CC1	.	.	.	-2%	.
Cc1ccc(CN(C(=O)c2ccc(C(C)(C)C)cc2)c2ccccn2)o1	i	i	1	-13%	0%
SMILES	B2AR arrestin ag	GALC G270D act	DRV1 agonist	NTMT1 inh	GALK inh
COc1ccc(/C=C/C(=O)O[C@H]2[C@H](O[C@H]3[C@@H]4C=CO[C@@H](O[C@@H]5O[C@H](CO)[C@@H](O)[C@H](O)[C@H]5O)[C@@H]4[C@@]4(CO)O[C@@H]34)O[C@@H](C)[C@H](O)[C@H]2OC(C)=O)cc1	.	.	.	0%[12.6 µM]	.
O=C(Nc1ncc(Cc2ccc(C(F)(F)F)cc2)s1)c1ncc(-c2ccccc2)[nH]1	.	.	.	10%[57.5 µM]	.
COc1ccc(Nc2cc(C)c3cc(NC(=O)COc4cccc(C)c4)ccc3n2)cc1	i	i	72*	17%	4%
COc1ccc(NC(=O)Nc2cccc(-c3cn4cccnc4n3)c2)cc1	i	i	77*	?	5%
C[C@@H]1CC2C3C[C@H](F)C4=CC(=O)C=C[C@]4(C)[C@@]3(F)[C@@H](O)C[C@]2(C)[C@@]1(OC(=O)c1ccco1)C(=O)SCF (stereo not given in full)	.	.	.	7%	.
COC(=O)c1ccc(-c2c(NC(C)=O)sc3c2CCNC3)cc1	.	.	.	8%	.
Cc1ccc(OCCn2c(CCNC(=O)c3ccc(C#N)cc3)nc3ccccc32)cc1	.	.	.	11%	.
O=C1NC(=O)/C(=C/c2ccc3c(c2)OC(F)(F)O3)S1	.	.	24	-1%[57.5 µM]	.
CCCCN(C)CC(O)Cn1cc(/C=C/C(=O)c2ccc(OC)c(OC)c2)c2ccccc21 (stereo not given)	i	32µM*	38	?	3%
CSc1nn(Cc2cccc(F)c2)c(N(C(C)=O)C(C)=O)c1S(=O)(=O)c1ccccc1	i	i	83*	17%	-4%
O=C(CSc1cn(CCNC(=O)c2cccc(C(F)(F)F)c2)c2ccccc12)Nc1ccc2c(c1)OCCO2	i	i	112*	-3%	7%
Cc1ccc(CCNc2ncnc3onc(C)c23)cc1	i	i	97*	-5%	0%
COc1cccc(-c2cc(C(=O)NCc3ccccc3)no2)c1	i	.	34	.	4%
O=C(COc1ccc(Cl)cc1)NCCc1csc(-c2ccc(F)cc2)n1	i	i	109*	21%	2%
CCOc1ccc(CNC(=O)c2ccc(Sc3ccc(Cl)cc3)c(NC(C)=O)c2)cc1OC	i	i	-12	89µM*	-2%
CC(C)(O)C(=O)N1CCN(c2ccc(C(F)(F)F)c(C3=C(c4c[nH]c5ccccc45)C(=O)NC3=O)c2)CC1	.	.	.	11µM*	.
Cc1ccc(NC(=O)Cn2c(=O)n(CCCC(=O)NCc3ccc4c(c3)OCO4)c(=O)c3ccccc32)cc1	i	i	-12	-19%	2%
COc1ccc(C2CC(=O)N3CN(C4CCCCC4)CSC3=C2C#N)c(OC)c1 (stereo not given)	i	i	40	16µM*	0%
CN(C)c1ccc(C(=C2C=CC(=[N+](C)C)C=C2)c2ccccc2)cc1	.	i	95*	22µM*	.
O=C(NC1CCCc2c1cnn2-c1ccc(F)cc1F)c1ccn[nH]1 (stereo not given)	.	.	.	-4%	.
COc1ccc(-c2nc3c(c(SCC(=O)Nc4cccc(O)c4)n2)Cc2c(CO)cnc(C)c2O3)cc1	i	i	-5	45µM*	-1%
COc1ccccc1CNC(=O)Cn1c(=O)ccc2cc(S(=O)(=O)N3CCC(C)CC3)ccc21	i	i	-5	-3%	4%
CCOc1ccc(NC(=O)Cn2nnc(C(=O)NCCc3ccccc3)c2N)cc1	i	i	88*	-8%	0%
CCCCN(C)CC(O)Cn1cc(/C=C/C(=O)c2ccc(C)cc2)c2ccccc21 (stereo not given)	i	i	65*	?	-1%
Cc1ccc(C(=O)c2sc(Nc3ccc(F)cc3)c(C#N)c2N)cc1	i	i	86*	-4%	8%
